# PubChem BioAssay (EPA / NIEHS)
# The source made the active and inactive calls. The calls were made as follows: active = hit-call score of the fitted dose curve at least 0.9, where 1 is the maximum; inactive = score below 0.9.
# How the values were obtained:
# [1] = ATG_CRE_CIS: Attagene CIS-FACTORIAL HepG2 Assay for human cAMP Responsive Element (CRE) binding protein 3 (AID 2282926); details: HepG2 CRE cis-reporter, Attagene multiplexed mRNA; actives raise or lower the signal
# Method in brief: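 HepG2 cells transiently transfected with cis-element-driven multiple reporter transcription units; CRE reporter mRNA measured 24 h after dosing by RT-PCR, 6-FAM labelling, HpaI digestion and capillary electrophoresis. Bidirectional fit versus DMSO baseline.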
# [2] = target: CCAAT/enhancer-binding protein beta (Homo sapiens) (UniProt P17676); test: ATG_C_EBP_CIS: Attagene CIS-FACTORIAL HepG2 Assay for human CCAAT/Enhancer Binding Protein (C/EBP) beta (AID 2282927); details: HepG2 Attagene cis-factorial transcription factor reporter; actives raise or lower the signal
# Method in brief: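 Transiently transfected HepG2 (MRTU library, endogenous TF-driven promoters); 24 h dosing; total RNA → oligo(dT) RT → PCR → 6-FAM primer extension → HpaI digest → CE; fit bidirectionally vs DMSO.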
# [3] = ATG_CMV_CIS: Attagene CIS-FACTORIAL HepG2 Assay for human CMV (Internal Marker) (AID 2282928); details: HepG2 CMV promoter reporter, transcription factor profiling; actives raise or lower the signal;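 also: endpoint acts as a background internal control marker rather than a target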
# Method in brief: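 Endogenous transcription factor activity read in HepG2 via transfected cis-promoter reporter units. After 24 h dosing, reporter mRNA measured by RT-PCR/capillary electrophoresis; gain or loss of signal fit relative to DMSO.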
# [4] = ATG_DR4_LXR_CIS: Attagene CIS-FACTORIAL HepG2 Assay for human Liver X Receptor (LXR), DR4 submotif (AID 2282929); details: HepG2 Attagene DR4 cis-reporter, mRNA transcription; actives raise or lower the signal
# Method in brief: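 Readout: reporter transcript fluorescence after RT-PCR and capillary electrophoresis, fitted bidirectionally against DMSO controls. Human HepG2 liver cells carried transiently transfected multiplexed reporter constructs; endogenous transcription factor activity measured 24 h post-dosing.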
# [5] = target: Aryl hydrocarbon receptor (Homo sapiens) (UniProt P35869); test: ATG_Ahr_CIS: Attagene CIS-FACTORIAL HepG2 Assay for human Aryl Hydrocarbon Receptor (Ahr) (AID 2282930); details: HepG2 AhR cis-factorial reporter transcription; actives raise or lower the signal
# Method in brief: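 Read-out: reporter mRNA quantified by RT-PCR with fluorescent primer extension and capillary electrophoresis. Human HepG2 liver cells carried transfected cis-promoter reporter units and were exposed to chemical for 24 h; gain or loss fitted relative to DMSO.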
# [6] = ATG_AP_1_CIS: Attagene CIS-FACTORIAL HepG2 Assay for human Activator Protein 1 (AP-1) (AID 2282931); details: HepG2 Attagene cis-factorial AP-1 reporter mRNA; actives raise or lower the signal
# Method in brief: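 Reporter transcripts were measured 24 h after dosing by RT-PCR and capillary electrophoresis of fluorescent fragments. Cells: HepG2 carrying transfected cis-regulated reporter constructs reading endogenous factor activity. Gain or loss fitted against DMSO.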
# [7] = ATG_AP_2_CIS: Attagene CIS-FACTORIAL HepG2 Assay for human Activator Protein 2 (AP-2) (AID 2282932); details: HepG2 AP-2 cis-reporter, Attagene transcription factor profiling; actives raise or lower the signal
# Method in brief: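 HepG2 cells transiently transfected with cis-element reporter units and exposed for 24 h. Reporter mRNA measured by RT-PCR, FAM labelling, HpaI digestion and capillary electrophoresis. Changes in either direction fitted relative to DMSO.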
# [8] = ATG_BRE_CIS: Attagene CIS-FACTORIAL HepG2 Assay for human Bone Morphogenetic Protein (BMP) Response Element (BRE) (AID 2282933); details: HepG2 BMP response element reporter, Attagene transcription factor profiling; actives raise or lower the signal
# Method in brief: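 Gain- or loss-of-signal was derived by bidirectional fitting against DMSO controls. The signal came from reporter mRNA, measured by RT-PCR and capillary electrophoresis, in HepG2 cells transiently carrying multiple reporter units and dosed for 24 h.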
# [9] = target: Retinoic acid receptor alpha (Homo sapiens) (UniProt P10276); test: ATG_DR5_RAR_CIS: Attagene CIS-FACTORIAL HepG2 Assay for human Retinoic Acid Receptor Alpha (RARE), DR5 submotif (AID 2282934); details: HepG2 Attagene cis-factorial RARE DR5 reporter, mRNA; actives raise or lower the signal
# Method in brief: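 Read-out: DR5-driven reporter transcript measured by RT-PCR, 6-FAM primer extension, HpaI digest and capillary electrophoresis. Human HepG2 liver cells carry transiently transfected cis-element reporter constructs; dosing lasts 24 h. Gain or loss of signal fitted against DMSO baseline.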
# [10] = target: Transcription factor E2F1 (Homo sapiens) (UniProt Q01094); test: ATG_E2F_CIS: Attagene CIS-FACTORIAL HepG2 Assay for human E2F Transcription Factor 1 (AID 2282935); details: HepG2 Attagene cis-reporter, E2F reporter RNA transcripts; actives raise or lower the signal
# Method in brief: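 Endogenous E2F1 activity read through cis-promoter reporter units transfected into HepG2. After 24 h compound treatment, reporter mRNA measured by RT-PCR, HpaI digestion and capillary electrophoresis. Bidirectional fit versus DMSO.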
# [11] = ATG_E_Box_CIS: Attagene CIS-FACTORIAL HepG2 Assay for human Enhancer Box (E-box) (AID 2282936); details: HepG2 E-box cis-reporter transcription, actives raise or lower the signal
# Method in brief: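 HepG2 cells transiently transfected with multiplexed cis-element reporter units, dosed 24 h; reporter mRNA quantified by RT-PCR, 6-FAM labelling, HpaI digestion and capillary electrophoresis. E-box (USF1) signal fitted bidirectionally vs DMSO.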
# [12] = ATG_M_61_CIS: Attagene CIS-FACTORIAL HepG2 Assay for M61 Transcription Factor (Internal Marker) (AID 2282937); details: HepG2 Attagene CIS-FACTORIAL M61 internal marker reporter; actives raise or lower the signal
# Method in brief: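 Readout: fluorescent reporter mRNA fragments resolved by capillary electrophoresis after RT-PCR. Transiently transfected human HepG2 cells carried MRTU constructs reporting endogenous TF activity; 24 h chemical exposure; gain or loss of signal fitted relative to DMSO.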
# [13] = ATG_EGR_CIS: Attagene CIS-FACTORIAL HepG2 Assay for human Early Growth Response 1 (EGR1) (AID 2282938); details: HepG2 Attagene CIS-FACTORIAL EGR reporter mRNA; actives raise or lower the signal
# Method in brief: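 Read-out: fluorescent reporter-mRNA fragments resolved by capillary electrophoresis after RT-PCR, 24 h post-dose in transiently transfected HepG2. Endogenous transcription-factor activity reported via cis-element-regulated reporter units; gain or loss fitted relative to DMSO.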
# [14] = ATG_M_19_CIS: Attagene CIS-FACTORIAL HepG2 Assay for M19 Transcription Factor (Internal Marker) (AID 2282939); details: HepG2 Attagene CIS-FACTORIAL M19 internal marker reporter; actives raise or lower the signal
# Method in brief: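 Following a 24 h exposure, RNA from transfected HepG2 cells was reverse-transcribed, PCR-amplified with reporter-specific primers, end-labelled with 6-FAM and HpaI-digested before capillary separation. Values represent gain or loss versus DMSO.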
# [15] = ATG_Ets_CIS: Attagene CIS-FACTORIAL HepG2 Assay for human Erythroblast Transformation Specific (ETS) (AID 2282941); details: HepG2 ETS cis-reporter transcription, actives raise or lower the signal
# Method in brief: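 Steps: transfect HepG2 with multiple reporter units; treat compound 24 h; isolate RNA, DNase-treat, reverse-transcribe; PCR-amplify, label with 6-FAM, digest with HpaI; separate by capillary electrophoresis. Activity fitted both directions versus DMSO.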
# [16] = target: Hepatocyte nuclear factor 3-beta (Homo sapiens) (UniProt Q9Y261); test: ATG_FoxA2_CIS: Attagene CIS-FACTORIAL HepG2 Assay for human Forkhead box A2 (FOXA2) (AID 2282942); details: HepG2 cis-reporter transcription factor activity, 24 h; actives raise or lower the signal
# Method in brief: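 Readout: fluorescent reporter transcripts resolved by capillary electrophoresis after RT-PCR. Transiently transfected HepG2, 24 h compound exposure, endogenous TF activity at cis promoter elements. Gain or loss of signal fitted relative to DMSO.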
# [17] = ATG_GATA_CIS: Attagene CIS-FACTORIAL HepG2 Assay for human GATA Binding Protein (AID 2282944); details: HepG2 GATA cis-element reporter, Attagene multiplex mRNA; actives raise or lower the signal
# Method in brief: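 DMSO serves as negative control and baseline for bidirectional fitting of reporter mRNA changes. HepG2 cells bearing transiently transfected cis-promoter reporters were exposed 24 h; transcripts detected via RT-PCR and capillary electrophoresis.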
# [18] = ATG_GLI_CIS: Attagene CIS-FACTORIAL HepG2 Assay for human Zinc Finger Protein GLI1 (AID 2282945); details: HepG2, Attagene cis-factorial reporter mRNA, GLI element; actives raise or lower the signal
# Method in brief: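 Transiently transfected HepG2 cells report endogenous transcription factor activity via cis-element-driven reporter units. After 24 h compound exposure, reporter mRNA was measured by RT-PCR with capillary electrophoresis; bidirectional fitting against DMSO baseline.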
# [19] = ATG_FoxO_CIS: Attagene CIS-FACTORIAL HepG2 Assay for human Forkhead box O (FoxO) (AID 2282943); details: HepG2 Attagene cis-reporter, FoxO element, mRNA; actives raise or lower the signal
# Method in brief: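 Read-out: fluorescence of 6-FAM-labelled reporter cDNA fragments resolved by capillary electrophoresis. Transiently transfected HepG2 cells were dosed for 24 h; activity fitted in both directions relative to DMSO controls.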
# Chain of CCAAT/enhancer-binding protein beta (Homo sapiens) (P17676 whole entry, looked up): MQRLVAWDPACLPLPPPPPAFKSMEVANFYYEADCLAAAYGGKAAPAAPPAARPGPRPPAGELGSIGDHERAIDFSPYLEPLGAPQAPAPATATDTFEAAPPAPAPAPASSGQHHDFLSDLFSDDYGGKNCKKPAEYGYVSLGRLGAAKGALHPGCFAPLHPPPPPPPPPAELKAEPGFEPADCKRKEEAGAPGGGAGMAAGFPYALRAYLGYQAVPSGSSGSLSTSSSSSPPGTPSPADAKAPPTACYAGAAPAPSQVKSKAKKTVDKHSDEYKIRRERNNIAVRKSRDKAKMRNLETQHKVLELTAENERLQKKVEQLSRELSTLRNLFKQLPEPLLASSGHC
# Chain of Transcription factor E2F1 (Homo sapiens) (Q01094 whole entry, looked up): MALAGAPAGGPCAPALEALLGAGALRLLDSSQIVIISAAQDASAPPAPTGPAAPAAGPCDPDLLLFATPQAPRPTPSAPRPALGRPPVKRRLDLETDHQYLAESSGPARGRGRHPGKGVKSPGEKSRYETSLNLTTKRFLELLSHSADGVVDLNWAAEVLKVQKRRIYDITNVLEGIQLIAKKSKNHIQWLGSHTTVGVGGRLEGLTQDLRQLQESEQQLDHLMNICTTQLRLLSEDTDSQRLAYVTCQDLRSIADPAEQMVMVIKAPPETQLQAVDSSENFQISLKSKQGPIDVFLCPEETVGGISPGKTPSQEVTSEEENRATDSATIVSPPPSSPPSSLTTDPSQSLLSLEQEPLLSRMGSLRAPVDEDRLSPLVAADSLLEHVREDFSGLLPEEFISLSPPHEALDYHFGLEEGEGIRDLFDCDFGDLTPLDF
# Chain of Hepatocyte nuclear factor 3-beta (Homo sapiens) (Q9Y261 whole entry, looked up): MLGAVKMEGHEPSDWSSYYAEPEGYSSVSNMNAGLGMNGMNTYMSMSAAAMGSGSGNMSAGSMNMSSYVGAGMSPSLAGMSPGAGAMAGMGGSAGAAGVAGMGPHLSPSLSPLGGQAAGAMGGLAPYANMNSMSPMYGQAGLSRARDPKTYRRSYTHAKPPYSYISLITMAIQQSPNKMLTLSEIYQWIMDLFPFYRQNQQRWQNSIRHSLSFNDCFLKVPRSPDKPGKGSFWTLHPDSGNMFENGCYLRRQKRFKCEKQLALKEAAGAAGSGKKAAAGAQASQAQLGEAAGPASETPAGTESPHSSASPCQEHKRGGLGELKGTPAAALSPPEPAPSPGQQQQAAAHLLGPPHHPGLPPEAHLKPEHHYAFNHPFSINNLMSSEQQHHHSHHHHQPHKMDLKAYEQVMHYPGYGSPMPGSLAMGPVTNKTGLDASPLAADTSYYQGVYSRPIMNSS
# Chain of Retinoic acid receptor alpha (Homo sapiens) (P10276 whole entry, looked up): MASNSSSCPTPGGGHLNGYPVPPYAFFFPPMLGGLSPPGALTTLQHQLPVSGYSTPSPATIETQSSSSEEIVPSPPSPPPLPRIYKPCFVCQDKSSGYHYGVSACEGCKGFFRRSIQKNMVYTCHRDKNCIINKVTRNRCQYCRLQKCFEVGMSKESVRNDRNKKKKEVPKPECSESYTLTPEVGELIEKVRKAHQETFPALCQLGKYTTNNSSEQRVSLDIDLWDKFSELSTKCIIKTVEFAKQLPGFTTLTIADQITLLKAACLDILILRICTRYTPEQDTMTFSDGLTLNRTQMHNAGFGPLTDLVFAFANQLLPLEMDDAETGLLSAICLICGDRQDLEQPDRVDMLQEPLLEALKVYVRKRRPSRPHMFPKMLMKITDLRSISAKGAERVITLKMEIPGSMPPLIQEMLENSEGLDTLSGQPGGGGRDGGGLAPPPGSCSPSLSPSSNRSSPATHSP
# Chain of Aryl hydrocarbon receptor (Homo sapiens) (P35869 whole entry, looked up): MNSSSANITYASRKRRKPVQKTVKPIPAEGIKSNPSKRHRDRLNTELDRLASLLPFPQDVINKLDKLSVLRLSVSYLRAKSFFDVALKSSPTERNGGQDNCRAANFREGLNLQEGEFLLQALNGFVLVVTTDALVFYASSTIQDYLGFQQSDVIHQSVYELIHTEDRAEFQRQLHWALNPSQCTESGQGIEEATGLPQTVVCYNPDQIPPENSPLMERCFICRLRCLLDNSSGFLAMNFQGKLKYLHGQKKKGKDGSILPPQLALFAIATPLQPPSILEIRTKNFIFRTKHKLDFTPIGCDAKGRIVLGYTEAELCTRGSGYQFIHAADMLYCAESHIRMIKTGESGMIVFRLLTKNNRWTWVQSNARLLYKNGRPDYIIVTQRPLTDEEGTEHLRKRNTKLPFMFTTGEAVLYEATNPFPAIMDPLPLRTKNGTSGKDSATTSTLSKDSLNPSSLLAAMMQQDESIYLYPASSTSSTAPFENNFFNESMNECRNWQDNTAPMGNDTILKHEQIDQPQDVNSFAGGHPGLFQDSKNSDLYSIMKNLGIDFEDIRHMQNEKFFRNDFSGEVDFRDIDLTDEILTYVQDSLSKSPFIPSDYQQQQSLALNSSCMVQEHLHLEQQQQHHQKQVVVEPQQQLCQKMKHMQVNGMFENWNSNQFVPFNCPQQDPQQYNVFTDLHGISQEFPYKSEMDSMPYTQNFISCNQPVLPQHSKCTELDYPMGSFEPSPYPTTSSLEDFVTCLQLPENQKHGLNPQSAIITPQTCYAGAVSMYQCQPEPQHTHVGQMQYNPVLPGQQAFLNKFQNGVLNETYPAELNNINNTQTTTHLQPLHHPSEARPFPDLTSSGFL
compound,measurement,setting,value
COc1ccc(N=Nc2cc(C)c(N=Nc3ccc(S(=O)(=O)O)cc3)cc2OC)cc1,AC50,[1],19.8 µM (active)
same,AC50,[2],42.9 µM (active)
same,outcome,[3],inactive
same,AC50,[4],74.3 µM (active)
same,AC50,[5],4.25 µM (active)
same,outcome,[6],inactive
same,outcome,[7],inactive
same,outcome,[8],inactive
same,outcome,[9],inactive
same,outcome,[10],inactive
same,AC50,[11],100 µM (active)
same,outcome,[12],inactive
same,outcome,[13],inactive
same,outcome,[14],inactive
same,AC50,[15],166 µM (active)
same,outcome,[16],inactive
same,AC50,[17],100 µM (active)
same,outcome,[18],inactive
CN1CCOCC1,outcome,[1],inactive
same,outcome,[2],inactive
same,outcome,[3],inactive
same,outcome,[4],inactive
same,outcome,[5],inactive
same,outcome,[6],inactive
same,outcome,[7],inactive
same,outcome,[8],inactive
same,outcome,[9],inactive
same,outcome,[10],inactive
same,outcome,[11],inactive
same,outcome,[12],inactive
same,outcome,[13],inactive
same,outcome,[14],inactive
same,outcome,[15],inactive
same,outcome,[16],inactive
same,outcome,[17],inactive
same,outcome,[18],inactive
CC(=O)c1ccccn1,outcome,[1],inactive
same,outcome,[2],inactive
same,outcome,[3],inactive
same,outcome,[4],inactive
same,outcome,[5],inactive
same,outcome,[6],inactive
same,outcome,[7],inactive
same,outcome,[8],inactive
same,outcome,[9],inactive
same,outcome,[10],inactive
same,outcome,[11],inactive
same,outcome,[12],inactive
same,outcome,[13],inactive
same,outcome,[14],inactive
same,outcome,[15],inactive
same,outcome,[19],inactive
same,outcome,[17],inactive
same,outcome,[18],inactive
COCCOC(=O)c1ccccc1C(=O)OCCOC,outcome,[1],inactive
same,outcome,[2],inactive
same,outcome,[3],inactive
same,outcome,[4],inactive
same,outcome,[5],inactive
same,outcome,[6],inactive
same,outcome,[7],inactive
same,outcome,[8],inactive
same,outcome,[9],inactive
same,outcome,[10],inactive
same,outcome,[11],inactive
same,outcome,[12],inactive
same,outcome,[13],inactive
same,outcome,[14],inactive
same,outcome,[15],inactive
same,outcome,[16],inactive
same,outcome,[17],inactive
same,outcome,[18],inactive
O=C1OC(=O)c2c(Br)c(Br)c(Br)c(Br)c21,outcome,[1],inactive
same,outcome,[2],inactive
same,outcome,[3],inactive
same,outcome,[4],inactive
same,outcome,[5],inactive
same,outcome,[6],inactive
same,outcome,[7],inactive
same,outcome,[8],inactive
same,outcome,[9],inactive
same,outcome,[10],inactive
same,outcome,[11],inactive
same,outcome,[12],inactive
same,outcome,[13],inactive
same,outcome,[14],inactive
same,outcome,[15],inactive
same,outcome,[16],inactive
same,AC50,[19],165 µM (active)
same,outcome,[17],inactive
same,outcome,[18],inactive
CCCCC(CC)C(=O)OC(C)C (configuration not stated),outcome,[1],inactive
same,outcome,[2],inactive
same,outcome,[3],inactive
same,outcome,[4],inactive
same,outcome,[5],inactive
same,outcome,[6],inactive
same,outcome,[7],inactive
same,outcome,[8],inactive
same,outcome,[9],inactive
same,outcome,[10],inactive
same,outcome,[11],inactive
same,outcome,[12],inactive
same,outcome,[13],inactive
same,outcome,[14],inactive
same,outcome,[15],inactive
same,outcome,[16],inactive
same,outcome,[19],inactive
same,outcome,[17],inactive
same,outcome,[18],inactive
CCCOC(=O)c1c(Cl)c(Cl)c(Cl)c(Cl)c1C(=O)OCCC,AC50,[1],171 µM (active)
same,outcome,[2],inactive
same,AC50,[3],73.6 µM (active)
same,AC50,[4],27 µM (active)
same,outcome,[5],inactive
same,AC50,[6],178 µM (active)
same,outcome,[7],inactive
same,outcome,[8],inactive
same,outcome,[9],inactive
same,AC50,[10],59.9 µM (active)
same,outcome,[11],inactive
same,outcome,[12],inactive
same,outcome,[13],inactive
same,outcome,[14],inactive
same,outcome,[15],inactive
same,outcome,[16],inactive
same,outcome,[17],inactive
same,AC50,[18],74.8 µM (active)
O=C1CCCC=CCCCCCCCCCC1,outcome,[1],inactive
same,outcome,[2],inactive
same,AC50,[3],44.1 µM (active)
same,AC50,[4],33.4 µM (active)
same,outcome,[5],inactive
same,AC50,[6],50.3 µM (active)
same,outcome,[7],inactive
same,outcome,[8],inactive
same,outcome,[9],inactive
same,outcome,[10],inactive
same,outcome,[11],inactive
same,outcome,[12],inactive
same,outcome,[13],inactive
same,outcome,[14],inactive
same,outcome,[15],inactive
same,outcome,[16],inactive
same,outcome,[19],inactive
same,outcome,[17],inactive
same,outcome,[18],inactive
